Test results: the supplement of paper PMC6607015
Where a name gives a salt, the structure may show the parent alone.

What was measured:
Conditions in all cases: compound concentration in added solution (µM; 5 µl added to 20 µl cells): 10; 18 h
A431 [1] = test: LBPA endosome anti-LBPA integrated intensity (sum per cell), Z-score; higher = more LBPA staining
In short: (§1)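 Four 20× images per well were taken of HeLa MZ or A431 cells that had been seeded at 3,500 per well in 20 µl onto 5 µl of 10 µM compound solution in duplicate 384-well imaging plates. Before imaging, cells were incubated 18 h, fixed in 4% PFA and stained with 6C4 anti-LBPA antibody, filipin, propidium iodide and CellTracker green. Values are Z-scores normalised in AcuityXpress from MetaXpress-derived per-cell integrated LBPA or filipin intensity, either whole-cell or within LBPA endosomes.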

HeLa MZ [2] = test: as above
In short: as §1

A431 [3] = test: whole-cell filipin (free cholesterol) integrated intensity, Z-score; higher = more cholesterol staining
In short: as §1

HeLa MZ [4] = test: as above
In short: as §1

A431 [5] = test: filipin (cholesterol) integrated intensity within LBPA endosomes, Z-score; higher = more cholesterol in LBPA endosomes
In short: as §1

HeLa MZ [6] = test: as above
In short: as §1

| SMILES | LBPA endosome anti-LBPA integrated intensity (z-score) (A431 [1]) | LBPA endosome anti-LBPA integrated intensity (z-score) (HeLa MZ [2]) | whole-cell filipin (z-score) (A431 [3]) | whole-cell filipin (z-score) (HeLa MZ [4]) | filipin (z-score) (A431 [5]) | filipin (z-score) (HeLa MZ [6]) |
| --- | --- | --- | --- | --- | --- | --- |
| COc1ccc(CN2CCNCC2)c(OC)c1OC [Trimetazidine dihydrochloride] | -0.479 | 0.3 | -0.53 | -0.184 | -0.484 | -0.365 |
| CCCC(C)(COC(N)=O)COC(=O)NC(C)C (configuration not stated) [Carisoprodol] | -0.659 | -0.835 | -0.863 | -0.798 | -0.607 | -0.604 |
| CCC(=O)O[C@@](Cc1ccccc1)(c1ccccc1)[C@@H](C)CN(C)C [Levopropoxyphene napsylate] | -0.308 | -0.465 | 0.489 | 0.709 | 0.194 | -0.129 |
| OC(c1ccccc1)(c1ccccc1)C1CCNCC1 [Azacyclonol] | -0.397 | -0.253 | -0.445 | -0.666 | -0.198 | 0.228 |
| CCCCCC[C@H]1C(=O)O[C@H](C)[C@H](NC(=O)c2cccc(NC=O)c2O)C(=O)O[C@@H](C)[C@@H]1OC(=O)CC(C)C [Antimycin A] | -0.868 | -0.65 | -0.217 | -0.804 | -0.854 | -0.994 |
| CC(C)c1c(CN(C)C(C)Cc2ccccc2)n(C)n(-c2ccccc2)c1=O (configuration not stated) [Famprofazone] | -0.355 | -0.241 | -0.228 | -0.336 | -0.4 | -0.445 |
| C=C1C[C@@H]2[C@H](CC[C@]3(C)C(=O)CC[C@@H]23)[C@@]2(C)C=CC(=O)C=C12 [Exemestane] | -0.59 | 0.401 | -0.0622 | -0.2 | -0.537 | -0.552 |
| CC(=O)O[C@H]1C[C@@H]2CC[C@@H]3[C@H](CC[C@@]4(C)[C@H]3C[C@H]([N+]3(C)CCCCC3)[C@@H]4OC(C)=O)[C@@]2(C)C[C@@H]1[N+]1(C)CCCCC1 [Pancuronium bromide] | -0.551 | -0.744 | 0.0171 | -0.166 | -0.527 | -0.532 |
| C[C@]12CC[C@H]3[C@@H](CCC4=CC(=O)CC[C@@H]43)[C@@H]1CC[C@@H]2O [Nandrolone] | -0.352 | 0.296 | -0.14 | -0.437 | -0.296 | -0.508 |
| CCC1(C)CC(=O)NC(=O)C1 [Bemegride] | -0.67 | -1.05 | -0.832 | -0.492 | -0.547 | -0.434 |
| O=C(CCCN1CCC(n2c(=O)[nH]c3ccccc32)CC1)c1ccc(F)cc1 [Benperidol] | 2.05 | 1.55 | 2.2 | 1.83 | 2.28 | 1.91 |
| NCCC(O)C(=O)NC1CC(N)C(OC2OC(CN)C(O)[C@H](O)[C@@H]2N)[C@H](OC2O[C@H](CO)[C@@H](O)[C@@H]2O)[C@@H]1O (some centres not stated) [Butirosin disulfate salt] | -0.571 | -0.99 | -0.257 | 0.609 | -0.399 | -0.239 |
| CCN(C(C)=O)c1cccc(-c2ccnc3c(C#N)cnn23)c1 [Zaleplon] | -0.486 | -0.0487 | -0.573 | -0.909 | -0.493 | -0.507 |
| CN1[C@@H]2CC[C@H]1C[C@@H](OC(=O)[C@H](CO)c1ccccc1)C2 [Hyoscyamine (L)] | -0.717 | -1.24 | -0.954 | -0.599 | -0.664 | -0.33 |
| CC(CCc1ccccc1)NC(C)C(O)c1ccc(O)cc1 (configuration not stated) [Nylidrin] | 0.233 | 1.33 | 0.218 | -0.109 | -0.121 | 0.184 |
| C[C@]12CC[C@@H](O)C[C@@H]1CC[C@@H]1[C@@H]2CC[C@]2(C)C(=O)CC[C@@H]12 [Androsterone] | -0.387 | -0.552 | -0.613 | -0.395 | -0.241 | -0.291 |
| O=C([O-])c1ccccc1-c1c2cc(Br)c(=O)cc-2oc2[c]([Hg+])c([O-])c(Br)cc12.[Na+].[Na+].[OH-] [Merbromin] | -0.53 | -1.95 | -0.246 | -0.654 | -0.525 | -0.65 |
| C[N+]1(C)[C@@H]2CC[C@H]1C[C@@H](OC(=O)C(CO)c1ccccc1)C2 (some centres not stated) [Methylatropine nitrate] | -0.382 | 0.224 | -0.241 | 0.542 | -0.375 | -0.173 |
| CCC(C)C1O[C@]2(C=C[C@@H]1C)C[C@@H]1CC(C/C=C(\C)[C@@H](OC3C[C@H](OC)[C@@H](OC4C[C@H](OC)[C@@H](O)[C@H](C)O4)[C@H](C)O3)[C@@H](C)/C=C/C=C3\COC4[C@H](O)C(C)=CC(C(=O)O1)[C@]34O)O2 (some centres not stated) [Avermectin B1a] | -0.178 | 0.136 | -0.0649 | 0.727 | -0.285 | -0.0937 |
| C#C[C@]1(O)CC[C@H]2[C@@H]3CCC4=CC(=O)CC[C@]4(C)[C@H]3CC[C@@]21C [Ethisterone] | -0.369 | -0.214 | -0.635 | -1.08 | -0.449 | -0.685 |
| NCC(O)c1ccc(O)cc1 (racemic) [(+,-)-Octopamine hydrochloride] | -0.262 | 0.0629 | -0.464 | -0.485 | -0.407 | -0.291 |

| SMILES | LBPA endosome anti-LBPA integrated intensity (z-score) (A431 [1]) | LBPA endosome anti-LBPA integrated intensity (z-score) (HeLa MZ [2]) | whole-cell filipin (z-score) (A431 [3]) | whole-cell filipin (z-score) (HeLa MZ [4]) | filipin (z-score) (A431 [5]) | filipin (z-score) (HeLa MZ [6]) |
| --- | --- | --- | --- | --- | --- | --- |
| C[C@@]12N[C@@H](Cc3ccccc31)c1ccccc12 [(-)-MK 801 hydrogen maleate] | -0.405 | 0.615 | -0.428 | -0.298 | -0.407 | -0.347 |
| CNC(C)(C)Cc1ccccc1 [Mephentermine hemisulfate] | -0.473 | -0.965 | -0.48 | -0.125 | -0.471 | -0.403 |
| CCCN1C[C@H](CSC)C[C@@H]2c3cccc4[nH]cc(c34)C[C@H]21 [Pergolide mesylate] | 2.35 | 1.89 | -0.261 | -0.788 | 0.495 | 0.499 |
| CC(=O)O[C@H]1CC[C@@]2(C)C(=CC[C@@H]3[C@@H]2CC[C@]2(C)C(=O)CC[C@@H]32)C1 [Dehydroisoandosterone 3-acetate] | -0.242 | -0.00203 | 0.0526 | 0.0333 | -0.136 | -0.214 |
| COc1ccc(C(=O)N2CCCC2=O)cc1 [Aniracetam] | -0.475 | 0.124 | -0.904 | -0.402 | -0.562 | -0.3 |
| CC1OC(OC2/C=C/C=C/C=C/C=C/CC/C=C/C=C/[C@H](C)[C@@H](O)[C@@H](C)[C@H](C)OC(=O)CC(O)CC(O)CC(O)CCC(O)C(O)C[C@]3(O)CC(O)C(C(=O)O)C(C2)O3)C(O)C(N)C1O (some centres not stated) [Nystatine] | -0.00963 | 0.129 | 0.146 | 0.0497 | -0.136 | -0.223 |
| CC[C@@H](CO)NC(=O)[C@@H]1C=C2c3cccc4[nH]cc(c34)C[C@H]2N(C)C1 [Methylergometrine maleate] | -0.539 | -1.25 | -0.649 | -0.308 | -0.495 | -0.637 |
| CCNCC(O)c1cccc(O)c1 (configuration not stated) [Etilefrine hydrochloride] | -0.181 | -0.0522 | 0.485 | -0.0907 | -0.374 | -0.466 |
| CCN(C)C(=O)Oc1cccc([C@H](C)N(C)C)c1 [Rivastigmine] | -0.438 | -0.457 | 0.162 | 1.82 | -0.375 | -0.164 |
| CC(=O)OCC(=O)[C@H]1CC[C@H]2[C@@H]3CC[C@H]4C[C@H](O)CC[C@]4(C)[C@H]3C(=O)C[C@]12C [Alfadolone acetate] | 0.719 | 1.43 | 0.996 | 0.815 | 0.478 | 0.736 |
| COc1ccc(C(CN(C)C)C2(O)CCCCC2)cc1 (configuration not stated) [Venlafaxine] | -0.375 | 0.627 | -0.148 | -0.294 | -0.383 | -0.283 |
| c1ccc2nc(N3CCNCC3)ccc2c1 [Quipazine dimaleate salt] | -0.64 | 0.00535 | -0.594 | -0.241 | -0.575 | -0.45 |
| CC(C)[N+](C)(CCC(C(N)=O)(c1ccccc1)c1ccccc1)C(C)C [Isopropamide iodide] | -0.212 | 0.0469 | 0.00888 | -0.577 | -0.389 | -0.451 |
| CC[C@@H](C(N)=O)N1CCCC1=O [Levetiracetam] | -0.634 | -1.5 | -0.363 | 0.0516 | -0.585 | -0.523 |
| CNCC(O)c1ccc(O)cc1 (racemic) [(+,-)-Synephrine] | -0.271 | -0.444 | 0.673 | -0.00115 | -0.481 | -0.576 |
| C[C@]12C[C@H]3S[C@H]3C[C@@H]1CC[C@@H]1[C@@H]2CC[C@]2(C)[C@@H](O)CC[C@@H]12 [Epitiostanol] | -0.387 | 0.565 | 0.372 | 0.761 | -0.364 | -0.401 |
| CCC(=O)O[C@H]1CC[C@H]2[C@@H]3CCC4=CC(=O)CC[C@]4(C)[C@H]3CC[C@]12C [Testosterone propionate] | -0.618 | -0.712 | -0.907 | -0.813 | -0.502 | -0.546 |
| C1CCc2nnnn2CC1 [Pentylenetetrazole] | -0.641 | -1.19 | -0.85 | -0.876 | -0.452 | -0.614 |
| C[C@@H]1CN([C@H]2CC[C@](C#N)(c3ccc(F)cc3)CC2)CC[C@]1(C(=O)O)c1ccccc1 [Levocabastine hydrochloride] | -0.412 | -0.243 | -0.194 | -0.189 | -0.388 | -0.461 |
| CC(C)c1cccc(C(C)C)c1O [Propofol] | -0.483 | -0.0677 | -0.406 | -0.391 | -0.506 | -0.548 |
| O=[N+]([O-])c1cc([As](=O)(O)O)ccc1O [Roxarsone] | -0.422 | -1.01 | 0.39 | 0.562 | -0.281 | -0.327 |
